Assays:
Assay in all cases: log2 ratio of Biotin-Ahx-Ub-VS probe labelling (fragment/DMSO); higher = less target engagement (more negative = stronger competition), active = hit call of the paper (q ≤ 0.05, log2 ratio ≤ -1)
Conditions in all cases: compound concentration: 200 uM; treatment time: 3 h
USP42 = molecular target: T1, USP42 (UniProt Q9H9J4)
T1 sequence (whole entry): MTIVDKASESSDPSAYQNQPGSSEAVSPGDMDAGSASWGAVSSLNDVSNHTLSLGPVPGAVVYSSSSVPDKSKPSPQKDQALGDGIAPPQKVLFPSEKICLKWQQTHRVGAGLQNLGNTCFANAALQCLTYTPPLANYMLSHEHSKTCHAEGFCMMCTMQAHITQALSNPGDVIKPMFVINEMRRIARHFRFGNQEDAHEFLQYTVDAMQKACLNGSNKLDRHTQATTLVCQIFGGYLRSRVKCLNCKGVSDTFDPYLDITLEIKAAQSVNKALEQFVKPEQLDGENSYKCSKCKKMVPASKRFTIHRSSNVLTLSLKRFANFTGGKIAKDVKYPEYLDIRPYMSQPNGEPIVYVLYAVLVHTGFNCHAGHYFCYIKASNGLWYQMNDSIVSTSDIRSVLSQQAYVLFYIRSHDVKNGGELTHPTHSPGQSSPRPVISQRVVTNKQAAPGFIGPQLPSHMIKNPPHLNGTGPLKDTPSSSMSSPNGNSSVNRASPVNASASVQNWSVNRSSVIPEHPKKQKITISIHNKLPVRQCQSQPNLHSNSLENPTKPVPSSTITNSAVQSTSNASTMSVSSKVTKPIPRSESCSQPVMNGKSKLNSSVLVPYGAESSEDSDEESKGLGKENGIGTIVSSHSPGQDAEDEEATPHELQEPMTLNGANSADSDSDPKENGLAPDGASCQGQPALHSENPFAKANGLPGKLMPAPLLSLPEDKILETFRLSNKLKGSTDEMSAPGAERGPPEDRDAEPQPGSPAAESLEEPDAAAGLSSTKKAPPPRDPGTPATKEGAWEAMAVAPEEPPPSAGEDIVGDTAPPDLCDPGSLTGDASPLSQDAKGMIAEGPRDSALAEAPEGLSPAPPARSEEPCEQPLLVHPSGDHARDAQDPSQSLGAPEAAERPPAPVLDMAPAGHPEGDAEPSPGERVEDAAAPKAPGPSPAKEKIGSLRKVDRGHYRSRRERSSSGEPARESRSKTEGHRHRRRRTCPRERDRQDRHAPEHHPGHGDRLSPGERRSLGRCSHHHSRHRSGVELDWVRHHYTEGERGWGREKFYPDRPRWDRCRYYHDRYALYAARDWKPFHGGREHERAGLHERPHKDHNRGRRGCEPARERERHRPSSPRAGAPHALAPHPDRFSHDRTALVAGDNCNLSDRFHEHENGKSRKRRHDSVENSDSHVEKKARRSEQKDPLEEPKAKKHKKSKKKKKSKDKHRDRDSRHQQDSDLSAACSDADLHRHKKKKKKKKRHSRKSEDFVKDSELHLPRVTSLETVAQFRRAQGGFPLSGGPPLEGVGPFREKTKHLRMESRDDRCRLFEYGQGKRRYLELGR
In short: (§1)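 Labelled DUBs from HEK293T lysate were NeutrAvidin-enriched, digested with LysC and trypsin, and run by diaPASEF LC-MS/MS. Before that, each 495 µg sample in Tris/CHAPS/IGEPAL buffer with protease inhibitors was treated in triplicate with fragment at 200 µM or vehicle for 3 h, then with Biotin-Ahx-Ub-VS at 0.5 µM final for 1 h. Values are average log2 ratios of fragment over vehicle by unpaired t-test, based on global-median-normalised Spectronaut label-free quantities from proteins with ≥2 unique peptides.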

USP46 = USP46 (UniProt P62068)
In short: as §1

USP47 = molecular target: T2, USP47 (UniProt Q96K76)
T2 sequence (whole entry): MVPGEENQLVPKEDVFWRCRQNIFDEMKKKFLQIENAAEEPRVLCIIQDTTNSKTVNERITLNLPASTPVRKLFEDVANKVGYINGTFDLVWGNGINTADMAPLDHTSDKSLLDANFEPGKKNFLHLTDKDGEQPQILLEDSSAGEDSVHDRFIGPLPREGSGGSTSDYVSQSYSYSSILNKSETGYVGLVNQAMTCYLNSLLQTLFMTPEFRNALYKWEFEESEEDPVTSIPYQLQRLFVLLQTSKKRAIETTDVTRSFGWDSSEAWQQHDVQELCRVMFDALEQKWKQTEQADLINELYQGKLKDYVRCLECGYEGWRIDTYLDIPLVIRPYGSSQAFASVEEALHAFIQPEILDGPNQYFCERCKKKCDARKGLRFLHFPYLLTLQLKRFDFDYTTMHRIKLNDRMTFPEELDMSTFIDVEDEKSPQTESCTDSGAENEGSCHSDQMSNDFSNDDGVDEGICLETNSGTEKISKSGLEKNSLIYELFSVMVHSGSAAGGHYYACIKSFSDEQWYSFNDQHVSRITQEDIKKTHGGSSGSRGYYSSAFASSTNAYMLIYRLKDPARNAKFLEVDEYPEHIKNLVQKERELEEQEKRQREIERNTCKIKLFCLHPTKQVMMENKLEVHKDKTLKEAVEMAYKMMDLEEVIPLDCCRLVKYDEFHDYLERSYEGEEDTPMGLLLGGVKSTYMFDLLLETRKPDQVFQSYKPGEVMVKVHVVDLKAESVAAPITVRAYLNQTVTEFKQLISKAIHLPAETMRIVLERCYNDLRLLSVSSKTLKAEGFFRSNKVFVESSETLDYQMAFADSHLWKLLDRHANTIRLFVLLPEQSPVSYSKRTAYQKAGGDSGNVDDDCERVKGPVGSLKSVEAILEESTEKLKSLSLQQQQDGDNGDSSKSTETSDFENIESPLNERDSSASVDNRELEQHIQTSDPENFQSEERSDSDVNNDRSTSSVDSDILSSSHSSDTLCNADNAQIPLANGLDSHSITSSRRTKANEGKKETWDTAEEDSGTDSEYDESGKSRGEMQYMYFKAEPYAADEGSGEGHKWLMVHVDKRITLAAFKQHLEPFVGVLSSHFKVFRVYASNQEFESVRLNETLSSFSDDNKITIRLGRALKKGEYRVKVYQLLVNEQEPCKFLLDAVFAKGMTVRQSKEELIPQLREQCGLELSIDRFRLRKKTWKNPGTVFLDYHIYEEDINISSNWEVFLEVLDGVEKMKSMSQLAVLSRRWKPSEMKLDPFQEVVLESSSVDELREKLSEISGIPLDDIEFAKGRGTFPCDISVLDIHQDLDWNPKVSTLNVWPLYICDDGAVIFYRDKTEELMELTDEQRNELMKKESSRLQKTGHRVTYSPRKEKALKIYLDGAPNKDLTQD
In short: as §1

USP48 = molecular target: T3, USP48 (UniProt Q86UV5)
T3 sequence (whole entry): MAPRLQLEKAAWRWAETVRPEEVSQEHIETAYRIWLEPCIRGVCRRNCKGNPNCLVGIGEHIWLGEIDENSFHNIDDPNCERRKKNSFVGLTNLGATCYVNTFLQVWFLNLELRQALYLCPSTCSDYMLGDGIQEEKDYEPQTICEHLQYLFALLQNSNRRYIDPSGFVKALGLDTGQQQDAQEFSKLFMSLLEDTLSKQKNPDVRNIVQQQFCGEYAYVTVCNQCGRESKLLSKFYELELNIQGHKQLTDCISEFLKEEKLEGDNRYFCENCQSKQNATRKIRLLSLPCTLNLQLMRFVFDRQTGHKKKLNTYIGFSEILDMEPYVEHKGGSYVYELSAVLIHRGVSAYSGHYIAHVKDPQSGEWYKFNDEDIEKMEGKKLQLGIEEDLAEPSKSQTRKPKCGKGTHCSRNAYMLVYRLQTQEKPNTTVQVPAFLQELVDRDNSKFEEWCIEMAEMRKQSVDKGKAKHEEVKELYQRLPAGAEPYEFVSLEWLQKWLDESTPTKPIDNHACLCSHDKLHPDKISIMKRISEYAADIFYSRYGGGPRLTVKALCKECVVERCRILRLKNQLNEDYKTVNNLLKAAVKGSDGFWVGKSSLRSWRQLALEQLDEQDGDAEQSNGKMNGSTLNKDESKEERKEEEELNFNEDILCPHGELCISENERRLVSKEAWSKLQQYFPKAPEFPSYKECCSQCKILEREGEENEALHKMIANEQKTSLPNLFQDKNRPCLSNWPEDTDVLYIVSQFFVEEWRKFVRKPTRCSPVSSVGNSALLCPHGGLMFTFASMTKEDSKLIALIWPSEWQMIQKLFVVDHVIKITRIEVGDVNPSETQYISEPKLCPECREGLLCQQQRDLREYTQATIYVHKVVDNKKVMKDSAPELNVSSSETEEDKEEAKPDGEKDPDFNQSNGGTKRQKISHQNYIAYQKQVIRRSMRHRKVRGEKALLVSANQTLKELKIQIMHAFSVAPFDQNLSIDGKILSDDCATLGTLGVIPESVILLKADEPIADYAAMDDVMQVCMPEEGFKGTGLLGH
In short: as §1

USP5 = molecular target: T4, USP5 (UniProt P45974)
T4 sequence (whole entry): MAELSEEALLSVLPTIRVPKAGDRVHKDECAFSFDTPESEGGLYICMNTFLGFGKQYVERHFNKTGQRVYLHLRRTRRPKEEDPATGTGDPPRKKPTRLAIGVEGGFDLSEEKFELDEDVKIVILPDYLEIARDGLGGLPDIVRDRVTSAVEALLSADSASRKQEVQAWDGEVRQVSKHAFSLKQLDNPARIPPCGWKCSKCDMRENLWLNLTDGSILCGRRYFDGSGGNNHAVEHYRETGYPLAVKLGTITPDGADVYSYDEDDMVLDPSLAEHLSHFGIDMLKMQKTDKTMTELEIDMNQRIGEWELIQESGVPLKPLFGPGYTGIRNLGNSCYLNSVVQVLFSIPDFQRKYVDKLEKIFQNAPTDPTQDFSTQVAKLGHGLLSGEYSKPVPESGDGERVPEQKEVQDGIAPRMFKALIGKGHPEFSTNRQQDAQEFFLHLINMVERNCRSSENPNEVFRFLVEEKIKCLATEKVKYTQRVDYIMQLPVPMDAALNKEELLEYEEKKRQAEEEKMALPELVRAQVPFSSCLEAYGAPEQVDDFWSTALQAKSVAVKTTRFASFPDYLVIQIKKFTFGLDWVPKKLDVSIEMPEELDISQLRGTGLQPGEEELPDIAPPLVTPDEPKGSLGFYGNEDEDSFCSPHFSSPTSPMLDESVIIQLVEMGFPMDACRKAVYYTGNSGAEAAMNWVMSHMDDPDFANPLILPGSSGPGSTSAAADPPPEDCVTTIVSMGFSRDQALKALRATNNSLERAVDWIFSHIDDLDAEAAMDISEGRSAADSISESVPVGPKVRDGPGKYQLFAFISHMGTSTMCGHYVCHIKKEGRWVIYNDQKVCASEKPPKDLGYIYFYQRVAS
In short: as §1

USP54 = USP54 (UniProt Q70EL1)
In short: as §1

USP7 = USP7 (UniProt Q93009)
In short: as §1

USP8 = molecular target: T5, USP8 (UniProt P40818)
T5 sequence (whole entry): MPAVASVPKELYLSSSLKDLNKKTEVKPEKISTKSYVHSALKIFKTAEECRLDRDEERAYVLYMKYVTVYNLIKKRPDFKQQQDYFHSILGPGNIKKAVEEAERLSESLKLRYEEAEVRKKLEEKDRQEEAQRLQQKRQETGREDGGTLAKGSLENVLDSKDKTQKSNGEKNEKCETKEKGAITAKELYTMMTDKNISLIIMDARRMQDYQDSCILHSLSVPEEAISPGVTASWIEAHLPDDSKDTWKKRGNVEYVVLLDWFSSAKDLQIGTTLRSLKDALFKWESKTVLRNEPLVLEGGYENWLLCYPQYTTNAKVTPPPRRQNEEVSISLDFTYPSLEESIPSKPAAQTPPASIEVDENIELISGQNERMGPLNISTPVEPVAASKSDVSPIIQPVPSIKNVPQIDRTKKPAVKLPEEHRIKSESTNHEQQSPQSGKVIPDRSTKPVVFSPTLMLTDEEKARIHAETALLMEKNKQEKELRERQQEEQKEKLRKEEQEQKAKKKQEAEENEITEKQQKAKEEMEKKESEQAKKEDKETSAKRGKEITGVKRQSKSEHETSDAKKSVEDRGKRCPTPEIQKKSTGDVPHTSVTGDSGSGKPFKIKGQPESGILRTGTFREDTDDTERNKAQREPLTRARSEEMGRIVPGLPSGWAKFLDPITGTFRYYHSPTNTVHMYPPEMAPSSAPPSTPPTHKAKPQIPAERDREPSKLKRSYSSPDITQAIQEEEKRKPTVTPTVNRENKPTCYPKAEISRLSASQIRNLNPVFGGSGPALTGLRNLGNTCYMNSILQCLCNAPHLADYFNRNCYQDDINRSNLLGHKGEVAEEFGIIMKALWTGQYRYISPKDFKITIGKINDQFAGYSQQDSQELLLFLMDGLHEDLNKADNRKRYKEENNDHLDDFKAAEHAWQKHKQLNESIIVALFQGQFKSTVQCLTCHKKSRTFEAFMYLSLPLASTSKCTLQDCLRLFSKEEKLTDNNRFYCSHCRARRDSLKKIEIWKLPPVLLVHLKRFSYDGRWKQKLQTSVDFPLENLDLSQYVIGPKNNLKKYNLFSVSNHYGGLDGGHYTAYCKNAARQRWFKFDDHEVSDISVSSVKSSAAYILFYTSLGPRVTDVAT
In short: as §1

USP9X = USP9X (UniProt Q93008)
In short: as §1

UniProt O00487 = molecular target: UniProt O00487
In short: as §1

Measured: log2 ratio of Biotin-Ahx-Ub-VS probe labelling

Chain of USP9X (Q93008 whole entry): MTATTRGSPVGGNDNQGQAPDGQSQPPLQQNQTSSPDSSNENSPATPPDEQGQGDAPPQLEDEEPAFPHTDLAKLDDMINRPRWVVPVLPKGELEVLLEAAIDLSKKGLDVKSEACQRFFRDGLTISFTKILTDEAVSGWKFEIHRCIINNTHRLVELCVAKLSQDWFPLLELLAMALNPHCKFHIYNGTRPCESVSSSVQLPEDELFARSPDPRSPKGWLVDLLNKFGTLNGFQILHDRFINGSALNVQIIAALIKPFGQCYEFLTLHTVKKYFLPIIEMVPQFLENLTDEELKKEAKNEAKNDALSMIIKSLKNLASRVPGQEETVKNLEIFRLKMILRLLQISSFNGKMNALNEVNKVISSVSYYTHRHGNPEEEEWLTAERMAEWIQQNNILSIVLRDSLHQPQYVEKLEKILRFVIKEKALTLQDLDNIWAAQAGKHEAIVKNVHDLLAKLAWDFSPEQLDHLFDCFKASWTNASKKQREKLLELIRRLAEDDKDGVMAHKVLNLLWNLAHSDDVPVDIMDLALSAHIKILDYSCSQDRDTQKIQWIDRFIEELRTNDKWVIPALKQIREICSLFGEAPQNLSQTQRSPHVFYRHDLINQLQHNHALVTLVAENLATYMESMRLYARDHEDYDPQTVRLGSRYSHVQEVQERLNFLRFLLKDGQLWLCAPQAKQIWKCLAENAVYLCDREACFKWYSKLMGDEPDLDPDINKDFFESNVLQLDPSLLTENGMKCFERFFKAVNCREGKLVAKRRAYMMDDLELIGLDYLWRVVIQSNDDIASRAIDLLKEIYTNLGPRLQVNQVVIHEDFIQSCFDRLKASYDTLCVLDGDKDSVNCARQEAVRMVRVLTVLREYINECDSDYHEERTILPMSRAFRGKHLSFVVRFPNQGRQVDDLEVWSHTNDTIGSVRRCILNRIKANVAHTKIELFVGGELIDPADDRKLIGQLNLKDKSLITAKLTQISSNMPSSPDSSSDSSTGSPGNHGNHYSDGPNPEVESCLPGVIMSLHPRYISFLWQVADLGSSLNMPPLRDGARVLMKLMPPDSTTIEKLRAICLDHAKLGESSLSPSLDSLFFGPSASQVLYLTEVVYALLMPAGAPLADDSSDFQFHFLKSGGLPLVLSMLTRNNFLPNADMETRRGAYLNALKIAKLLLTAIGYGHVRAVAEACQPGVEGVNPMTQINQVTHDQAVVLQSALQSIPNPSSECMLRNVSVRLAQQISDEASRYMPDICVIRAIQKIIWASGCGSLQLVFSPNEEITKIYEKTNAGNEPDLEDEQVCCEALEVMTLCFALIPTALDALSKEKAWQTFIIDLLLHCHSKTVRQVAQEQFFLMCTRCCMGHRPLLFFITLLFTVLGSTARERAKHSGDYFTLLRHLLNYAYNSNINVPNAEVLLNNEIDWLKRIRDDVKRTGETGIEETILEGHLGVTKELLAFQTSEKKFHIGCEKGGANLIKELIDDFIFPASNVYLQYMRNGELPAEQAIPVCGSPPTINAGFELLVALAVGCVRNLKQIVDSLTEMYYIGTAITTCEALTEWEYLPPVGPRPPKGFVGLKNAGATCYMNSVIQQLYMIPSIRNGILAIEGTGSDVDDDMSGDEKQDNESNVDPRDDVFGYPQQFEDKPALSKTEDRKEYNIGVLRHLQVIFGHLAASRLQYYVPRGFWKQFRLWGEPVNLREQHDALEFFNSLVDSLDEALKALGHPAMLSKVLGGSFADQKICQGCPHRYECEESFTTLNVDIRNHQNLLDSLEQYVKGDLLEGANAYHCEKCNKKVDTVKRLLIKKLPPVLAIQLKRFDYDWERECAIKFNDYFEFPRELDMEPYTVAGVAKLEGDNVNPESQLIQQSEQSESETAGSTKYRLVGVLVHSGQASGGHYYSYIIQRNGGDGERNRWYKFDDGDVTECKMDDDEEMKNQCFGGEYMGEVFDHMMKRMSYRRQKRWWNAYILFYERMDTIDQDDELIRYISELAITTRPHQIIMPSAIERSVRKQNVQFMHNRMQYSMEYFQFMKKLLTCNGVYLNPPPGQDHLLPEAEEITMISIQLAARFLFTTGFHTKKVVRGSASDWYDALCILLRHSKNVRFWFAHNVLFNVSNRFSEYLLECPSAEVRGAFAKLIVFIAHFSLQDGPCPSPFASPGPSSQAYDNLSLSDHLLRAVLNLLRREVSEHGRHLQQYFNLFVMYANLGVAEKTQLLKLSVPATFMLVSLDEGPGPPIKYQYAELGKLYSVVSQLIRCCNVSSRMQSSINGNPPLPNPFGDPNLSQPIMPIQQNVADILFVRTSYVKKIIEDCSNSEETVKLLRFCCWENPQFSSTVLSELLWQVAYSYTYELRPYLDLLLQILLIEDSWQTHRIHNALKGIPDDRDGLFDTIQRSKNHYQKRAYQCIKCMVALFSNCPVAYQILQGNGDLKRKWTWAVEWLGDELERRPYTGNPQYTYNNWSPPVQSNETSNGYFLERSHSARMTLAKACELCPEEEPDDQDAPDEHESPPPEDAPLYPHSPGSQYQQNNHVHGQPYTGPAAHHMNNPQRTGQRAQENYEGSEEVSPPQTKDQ
Chain of USP7 (Q93009 whole entry, looked up): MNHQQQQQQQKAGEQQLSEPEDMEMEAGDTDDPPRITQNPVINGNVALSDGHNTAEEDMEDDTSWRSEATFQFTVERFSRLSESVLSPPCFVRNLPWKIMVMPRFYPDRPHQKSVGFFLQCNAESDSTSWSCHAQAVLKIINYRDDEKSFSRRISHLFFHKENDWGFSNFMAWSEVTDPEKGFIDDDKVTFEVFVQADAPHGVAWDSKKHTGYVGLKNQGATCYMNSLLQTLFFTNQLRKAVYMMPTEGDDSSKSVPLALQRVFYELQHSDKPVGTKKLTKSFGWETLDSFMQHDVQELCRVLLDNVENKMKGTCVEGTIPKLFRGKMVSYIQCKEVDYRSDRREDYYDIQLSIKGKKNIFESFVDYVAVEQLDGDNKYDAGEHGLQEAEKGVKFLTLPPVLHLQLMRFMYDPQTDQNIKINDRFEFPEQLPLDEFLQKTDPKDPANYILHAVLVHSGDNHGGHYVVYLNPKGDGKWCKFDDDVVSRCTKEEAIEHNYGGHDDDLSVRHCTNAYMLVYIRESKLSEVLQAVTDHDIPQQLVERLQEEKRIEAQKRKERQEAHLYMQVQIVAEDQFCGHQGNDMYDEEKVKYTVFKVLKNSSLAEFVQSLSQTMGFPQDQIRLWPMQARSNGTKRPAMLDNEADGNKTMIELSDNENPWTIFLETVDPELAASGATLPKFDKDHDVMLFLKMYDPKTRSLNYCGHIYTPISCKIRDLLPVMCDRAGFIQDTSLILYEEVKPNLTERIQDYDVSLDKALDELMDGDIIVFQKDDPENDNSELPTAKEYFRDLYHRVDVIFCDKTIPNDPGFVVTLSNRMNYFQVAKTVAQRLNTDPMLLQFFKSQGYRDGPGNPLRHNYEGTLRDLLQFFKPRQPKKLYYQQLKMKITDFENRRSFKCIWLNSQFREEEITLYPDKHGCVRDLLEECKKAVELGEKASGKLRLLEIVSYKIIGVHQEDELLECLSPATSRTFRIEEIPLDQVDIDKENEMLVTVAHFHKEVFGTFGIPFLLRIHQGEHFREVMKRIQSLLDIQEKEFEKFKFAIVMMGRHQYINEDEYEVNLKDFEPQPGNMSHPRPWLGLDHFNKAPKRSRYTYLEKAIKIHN
Chain of USP46 (P62068 whole entry): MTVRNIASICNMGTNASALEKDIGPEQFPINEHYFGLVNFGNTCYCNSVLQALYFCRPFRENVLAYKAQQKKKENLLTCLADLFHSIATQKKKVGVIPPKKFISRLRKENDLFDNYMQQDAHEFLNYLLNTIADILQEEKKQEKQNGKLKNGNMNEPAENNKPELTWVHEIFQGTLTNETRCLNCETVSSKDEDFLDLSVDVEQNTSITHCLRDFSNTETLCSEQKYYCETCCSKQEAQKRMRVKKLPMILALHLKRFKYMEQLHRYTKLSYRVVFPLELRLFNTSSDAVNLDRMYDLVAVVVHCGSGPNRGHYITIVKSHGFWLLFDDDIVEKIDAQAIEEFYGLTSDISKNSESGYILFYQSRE
Chain of UniProt O00487 (O00487 whole entry): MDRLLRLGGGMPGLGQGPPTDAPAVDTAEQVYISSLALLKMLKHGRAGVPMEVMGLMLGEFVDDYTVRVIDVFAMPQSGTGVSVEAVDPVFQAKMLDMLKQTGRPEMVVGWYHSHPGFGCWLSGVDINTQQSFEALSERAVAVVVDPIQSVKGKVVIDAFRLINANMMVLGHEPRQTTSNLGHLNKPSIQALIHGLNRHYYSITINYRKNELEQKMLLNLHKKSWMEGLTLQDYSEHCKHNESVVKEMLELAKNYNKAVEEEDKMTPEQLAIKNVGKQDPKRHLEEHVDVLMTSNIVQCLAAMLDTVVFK

O=C(CCl)N1CCc2nc[nH]c2C1c1ccc(Cl)cc1 (stereo not given)
inactive: USP42 -0.0471 | USP46 -0.363 | USP47 -0.614 | USP5 -0.146 | USP54 0.015 | USP8 0.126 | USP9X -0.619 | UniProt O00487 0.0187
active: USP48 -1.05 | USP7 -1.31

Reference: the supplement of paper PMC11732987, “Enantioselective OTUD7B fragment discovery through chemoproteomics screening and high-throughput optimisation” (Communications Chemistry, 2025)
